Tests used:
[1] = target: T1, Aspartate--tRNA(Asp/Asn) ligase (Mycobacterium tuberculosis (strain ATCC 25618 / H37Rv)) (UniProt P9WFW3); assay: Assay for Asp RNA synthetase-1 from Mycobacterium tuberculosis; type: functional; design: scale not given: direction of the effect not stated beside the values; details: 30 µM; note: in the data most compounds retested in dose-response had high values
T1 sequence (whole entry): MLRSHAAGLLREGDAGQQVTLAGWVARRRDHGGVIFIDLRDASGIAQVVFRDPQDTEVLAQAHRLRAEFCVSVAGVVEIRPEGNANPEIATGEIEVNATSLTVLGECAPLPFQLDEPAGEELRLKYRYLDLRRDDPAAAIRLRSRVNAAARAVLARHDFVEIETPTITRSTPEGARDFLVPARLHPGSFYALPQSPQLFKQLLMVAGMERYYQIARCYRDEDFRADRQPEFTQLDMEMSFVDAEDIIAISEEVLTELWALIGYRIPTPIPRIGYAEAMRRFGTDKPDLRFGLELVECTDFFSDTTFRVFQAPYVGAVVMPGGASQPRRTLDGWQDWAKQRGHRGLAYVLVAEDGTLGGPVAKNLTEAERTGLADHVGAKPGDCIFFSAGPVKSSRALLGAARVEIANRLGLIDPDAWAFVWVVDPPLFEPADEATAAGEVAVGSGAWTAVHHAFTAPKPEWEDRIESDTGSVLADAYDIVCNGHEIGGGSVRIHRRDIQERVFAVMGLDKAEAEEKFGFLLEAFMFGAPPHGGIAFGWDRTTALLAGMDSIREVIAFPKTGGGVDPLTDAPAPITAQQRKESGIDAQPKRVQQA

[2] = target: Shiga toxin 2 (Escherichia coli O157:H7) (UniProt P09385+P09386); assay: E. coli 0.157:H7 Shiga Toxin SOP - stx2 screening assay; type: functional; design: scale not given: direction of the effect not stated beside the values; details: 30 µM

| Compound | Percent Effect [1] | Percent Effect [2] |
| --- | --- | --- |
| Cc1ccc(-c2noc(CN3CCOC(Cn4cncn4)C3)n2)cc1 (centres undefined) | 3.79% | 5.98% |
| CN1CCCC[C@@H]2[C@H]1[C@@H](c1ccccc1)CCN2C(=O)c1cnccn1 | 0.342% | -18.3% |
| CCc1noc(CN2CCCC2c2noc(C3CC3)n2)n1 (centres undefined) | 0.459% | 12.9% |
| COCC1COCCC12CCN(C(=O)CCOc1ccccc1)CC2 (centres undefined) | 1.23% | 0.928% |
| CSc1sc(NC(=O)Cc2c(C)nc(C)[nH]c2=O)nc1C | -2.08% | -7.28% |
| COc1ccc(OC)c(CNCCc2cc(F)cc3c2OCOC3)c1 | 4.49% | 7.51% |
| CCc1noc(CNc2ccc(F)cc2OCC2CC2)n1 | 1.97% | 0.5% |
| CCS(=O)(=O)N1CCC2(CCCN(Cc3cc(OC)ccc3F)C2)C1 (centres undefined) | 0.836% | -3.7% |
| O=C(O)c1cc(-c2cccnc2)cc(S(=O)(=O)N2CCCCCC2)c1 | -3.5% | 11.4% |
| COc1cccc(CCNS(=O)(=O)c2ccc(NC(C)=O)cc2)c1 | -1.32% | -9.96% |
| Cc1cnn(CCNCc2nnc(C3CC3)o2)c1 | 4.75% | -42.1% |
| COCc1nc(C(=O)N2CCCC2c2ccccc2C)cs1 (centres undefined) | -0.975% | -12.9% |
| Cc1cc(C)n(CC2CN(Cc3nc(-c4ccoc4)no3)CCO2)n1 (centres undefined) | 5.71% | 28.8% |
| Cc1nn(C)c(C)c1C1CCCN1C(=O)c1ccc(NC2CC2)nc1 (centres undefined) | 2.27% | -36.7% |
| Cc1ccsc1CNC(=O)Cc1c(C)nc2c(c1C)c(=O)[nH]n2C | -4.18% | 23.7% |
| Cc1noc([C@H]2C[C@@H]3CCN(C(=O)N(C)C)C[C@H]3O2)n1 | 3.32% | -1.56% |
| CC(C)(C)c1noc(CN2CCCN(Cc3cccs3)CC2)n1 | -4.01% | -1.06% |

From ChEMBL document CHEMBL3988442, “University of Dundee, Small-Polar-MMV Screening Library” (2021)
